From PubChem BioAssay (NCI)
Compounds without any hit were thinned out: in the full panel of roughly 83,000, 20% have a hit.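 96-well plates, one dose, 48 hours. Percent growth reported; active if below 10.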 Calls of active or inactive are those of the source.

What was measured:
Experiment in all cases: NCI-60 one-dose screen, 48 h (100 = growth as untreated, 0 = no growth, -100 = all killed)
SK-MEL-2 melanoma = details: 10 µM unless noted
SN12C renal = details: 10 µM unless noted
UO-31 renal = details: 10 µM unless noted
TK-10 renal = details: 10 µM unless noted
CAKI-1 renal = details: 10 µM unless noted
A498 renal = details: 10 µM unless noted
CCRF-CEM leukemia = details: 10 µM unless noted
MOLT-4 leukemia = details: 10 µM unless noted
SR leukemia = details: 10 µM unless noted
RPMI-8226 leukemia = details: 10 µM
OVCAR-8 ovarian = details: 10 µM unless noted
OVCAR-5 ovarian = details: 10 µM unless noted
OVCAR-4 ovarian = details: 10 µM unless noted
SK-OV-3 ovarian = details: 10 µM
IGROV1 ovarian = details: 10 µM unless noted
OVCAR-3 ovarian = details: 10 µM unless noted
HS 578T breast = details: 10 µM unless noted
ACHN renal = details: 10 µM unless noted
NCI/ADR-RES ovarian = details: 10 µM unless noted

Measured: growth

Clc1ccc(Nc2ccnc(N3CCN(c4ccnc5cc(Cl)ccc45)CC3)n2)cc1
inactive: SK-MEL-2 melanoma 73.7% | SN12C renal 51.4% | TK-10 renal 60.9% | CAKI-1 renal 34.8% | CCRF-CEM leukemia 38.4% | MOLT-4 leukemia 31.9% | SR leukemia 37.2% | RPMI-8226 leukemia 34.5% | OVCAR-8 ovarian 61.4% | OVCAR-5 ovarian 70.6% | OVCAR-4 ovarian 41.9% | SK-OV-3 ovarian 62.5% | OVCAR-3 ovarian 35.5% | HS 578T breast 49.1%
active: UO-31 renal -8.75% | A498 renal -1.58% | IGROV1 ovarian -4.05%

COc1ccc(Cn2c(Br)c3c(c2-c2cc(OC)c(OC)c(OC)c2)CCc2sc(N)nc2-3)cc1
inactive: SK-MEL-2 melanoma 50.3% | SN12C renal 31.9% | UO-31 renal 35.2% | TK-10 renal 46.2% | ACHN renal 42.1% | RPMI-8226 leukemia 21.2% | OVCAR-8 ovarian 12.3% | OVCAR-5 ovarian 37.1% | IGROV1 ovarian 36.7%
active: A498 renal -15.8% | CCRF-CEM leukemia 3.52% | MOLT-4 leukemia 8.47% | SR leukemia 4.41% | SK-OV-3 ovarian 3.83% | OVCAR-3 ovarian -25.5% | HS 578T breast 8.13% | NCI/ADR-RES ovarian 3.87%

Cc1cc(=O)oc2c1ccc1oc(C(=O)c3ccccc3)c(C)c12
inactive: SK-MEL-2 melanoma 104% | SN12C renal 71% | UO-31 renal 100% | TK-10 renal 113% | ACHN renal 76.9% | A498 renal 82.8% | MOLT-4 leukemia 76.8% | SR leukemia 60.3% | RPMI-8226 leukemia 69.5% | OVCAR-8 ovarian 76.2% | OVCAR-5 ovarian 104% | OVCAR-4 ovarian 66.8% | SK-OV-3 ovarian 109% | IGROV1 ovarian 102% | OVCAR-3 ovarian 85.6% | HS 578T breast 103% | NCI/ADR-RES ovarian 83.3%

COc1ccc(OC2=C(C#N)C(=N)N3c4ccccc4Sc4ccccc4C3N2)cc1 (stereo unspecified)
inactive: SK-MEL-2 melanoma 130% | SN12C renal 94.3% | UO-31 renal 59.5% | TK-10 renal 120% | ACHN renal 83.3% | CCRF-CEM leukemia 80.9% | MOLT-4 leukemia 139% | SR leukemia 104% | RPMI-8226 leukemia 88% | OVCAR-8 ovarian 102% | OVCAR-5 ovarian 102% | OVCAR-4 ovarian 112% | SK-OV-3 ovarian 79.3% | IGROV1 ovarian 63% | OVCAR-3 ovarian 92.1% | NCI/ADR-RES ovarian 85.2%

COc1ccc(/C=N/OCC(O)CN2CCC(O)CC2)cc1OC1CCCC1 (stereo unspecified)
inactive: SK-MEL-2 melanoma 105% | SN12C renal 103% | UO-31 renal 88.6% | TK-10 renal 106% | ACHN renal 104% | CCRF-CEM leukemia 113% | MOLT-4 leukemia 106% | SR leukemia 112% | RPMI-8226 leukemia 110% | OVCAR-8 ovarian 109% | OVCAR-5 ovarian 101% | OVCAR-4 ovarian 100% | IGROV1 ovarian 107% | OVCAR-3 ovarian 114% | HS 578T breast 108% | NCI/ADR-RES ovarian 104%

Cc1nc2ccc(Cl)cc2n1C
inactive: SK-MEL-2 melanoma 101% | SN12C renal 101% | UO-31 renal 102% | TK-10 renal 97.2% | CAKI-1 renal 101% | A498 renal 95.5% | CCRF-CEM leukemia 94.6% | MOLT-4 leukemia 97.7% | SR leukemia 96.7% | RPMI-8226 leukemia 97.4% | OVCAR-8 ovarian 101% | OVCAR-5 ovarian 103% | OVCAR-4 ovarian 114% | IGROV1 ovarian 106% | OVCAR-3 ovarian 109% | HS 578T breast 99.6% | NCI/ADR-RES ovarian 112%

ONc1nc(NO)c2[nH]cnc2n1
active: MOLT-4 leukemia 9.57%
inactive: SK-MEL-2 melanoma 96% | SN12C renal 80.7% | UO-31 renal 52.6% | ACHN renal 60.9% | CAKI-1 renal 64.1% | A498 renal 78.7% | CCRF-CEM leukemia 12.7% | SR leukemia 21.3% | RPMI-8226 leukemia 45.1% | OVCAR-8 ovarian 58.3% | OVCAR-5 ovarian 89.5% | OVCAR-4 ovarian 84.7% | SK-OV-3 ovarian 97.1% | IGROV1 ovarian 86.9% | OVCAR-3 ovarian 87.8% | HS 578T breast 108% | NCI/ADR-RES ovarian 74.7%

O=C1/C(=C/c2ccc(F)cc2)CN(Cc2cn(CCNc3ccnc4cc(Cl)ccc34)nn2)C/C1=C\c1ccc(F)cc1
active: SK-MEL-2 melanoma -63.7% | SN12C renal -75% | UO-31 renal -95.8% | TK-10 renal -20.3% | ACHN renal -100% | A498 renal -79.3% | MOLT-4 leukemia -18.4% | SR leukemia -23.7% | RPMI-8226 leukemia -31% | OVCAR-8 ovarian -5.64% | OVCAR-5 ovarian -57.6% | SK-OV-3 ovarian -27.1% | IGROV1 ovarian 0.407% | OVCAR-3 ovarian -39.7% | NCI/ADR-RES ovarian 4.23%
inactive: OVCAR-4 ovarian 23.3% | HS 578T breast 18.2%

C[C@@H](Oc1cc(-c2cnn(C3CC4(CNC4)C3)c2)cnc1N)c1c(Cl)ccc(F)c1Cl
inactive: SK-MEL-2 melanoma 32.6% | SN12C renal 22.9% | UO-31 renal 51.5% | ACHN renal 48.6% | CAKI-1 renal 65.7% | A498 renal 24% | CCRF-CEM leukemia 24% | RPMI-8226 leukemia 27.7% | OVCAR-8 ovarian 48.9% | OVCAR-5 ovarian 38.1% | OVCAR-4 ovarian 48.2% | SK-OV-3 ovarian 66.3% | IGROV1 ovarian 64.2% | OVCAR-3 ovarian 63.2% | HS 578T breast 41.6% | NCI/ADR-RES ovarian 91.3%
active: MOLT-4 leukemia 0.522% | SR leukemia -24.6%

COc1ccc(-c2c3c(N)c4c(nc3nc3c2c(C)nn3-c2ccccc2)CCCCC4)cc1
active: RPMI-8226 leukemia -4.18%
inactive: SK-MEL-2 melanoma 83.3% | SN12C renal 93% | UO-31 renal 61.6% | TK-10 renal 74.8% | CAKI-1 renal 84.2% | A498 renal 87.9% | MOLT-4 leukemia 49.5% | SR leukemia 54.1% | OVCAR-8 ovarian 83.2% | OVCAR-5 ovarian 86.3% | OVCAR-4 ovarian 67.8% | SK-OV-3 ovarian 85.6% | IGROV1 ovarian 86.7% | OVCAR-3 ovarian 72.6% | HS 578T breast 101% | NCI/ADR-RES ovarian 86.9%

O=C1C2CC3C(CC2C(=O)[N]1[Sn]([c]1ccccc1)([c]1ccccc1)[c]1ccccc1)C1(Cl)C(Cl)=C(Cl)C3(Cl)C1(Cl)Cl (stereo unspecified)
active: SK-MEL-2 melanoma -93.5% | SN12C renal -87.3% | UO-31 renal -98.3% | TK-10 renal -100% | CAKI-1 renal -92.8% | A498 renal -95.5% | CCRF-CEM leukemia -43.3% | MOLT-4 leukemia -46.1% | SR leukemia -50.1% | RPMI-8226 leukemia -52.3% | OVCAR-8 ovarian -97.5% | OVCAR-5 ovarian -100% | OVCAR-4 ovarian -83% | SK-OV-3 ovarian -100% | IGROV1 ovarian -66.2% | OVCAR-3 ovarian -97.3% | HS 578T breast -20%

Cn1c2ccccc2c2nn(C(=O)c3ccccc3)c(=O)nc21
inactive: SK-MEL-2 melanoma 113% | SN12C renal 102% | UO-31 renal 73.4% | ACHN renal 105% | CAKI-1 renal 103% | A498 renal 108% | CCRF-CEM leukemia 96.9% | MOLT-4 leukemia 104% | SR leukemia 93.7% | RPMI-8226 leukemia 98.7% | OVCAR-8 ovarian 117% | OVCAR-5 ovarian 101% | OVCAR-4 ovarian 125% | SK-OV-3 ovarian 116% | IGROV1 ovarian 101% | OVCAR-3 ovarian 122% | HS 578T breast 105% | NCI/ADR-RES ovarian 110%

COC(=O)CCC(=O)c1ccccc1
inactive: SK-MEL-2 melanoma 110% | SN12C renal 103% | UO-31 renal 118% | TK-10 renal 118% | CAKI-1 renal 96.8% | A498 renal 112% | CCRF-CEM leukemia 101% | MOLT-4 leukemia 101% | SR leukemia 90.9% | RPMI-8226 leukemia 98.6% | OVCAR-8 ovarian 102% | OVCAR-5 ovarian 98.4% | OVCAR-4 ovarian 112% | SK-OV-3 ovarian 119% | OVCAR-3 ovarian 111% | HS 578T breast 123%

COc1ncc(F)c(OC)n1
inactive: SK-MEL-2 melanoma 109% | SN12C renal 100% | UO-31 renal 86.9% | TK-10 renal 108% | CAKI-1 renal 94.5% | A498 renal 110% | CCRF-CEM leukemia 100% | MOLT-4 leukemia 94.7% | SR leukemia 94% | RPMI-8226 leukemia 101% | OVCAR-8 ovarian 97.3% | OVCAR-5 ovarian 97.9% | OVCAR-4 ovarian 90% | SK-OV-3 ovarian 97.8% | IGROV1 ovarian 103% | OVCAR-3 ovarian 114% | HS 578T breast 118%

CCC(C)Oc1cc(/C=N/NC(=O)c2cnn3c2NC(c2ccccc2)C3)ccc1OC (stereo unspecified)
active: OVCAR-3 ovarian 2.52% | HS 578T breast -15.1%
inactive: SK-MEL-2 melanoma 35.6% | SN12C renal 47% | UO-31 renal 53.8% | TK-10 renal 70.7% | ACHN renal 40.7% | CCRF-CEM leukemia 23.1% | MOLT-4 leukemia 24.9% | SR leukemia 25.8% | RPMI-8226 leukemia 45.7% | OVCAR-8 ovarian 47.2% | OVCAR-5 ovarian 61.3% | OVCAR-4 ovarian 48.3% | IGROV1 ovarian 48.1% | NCI/ADR-RES ovarian 18.6%

O=[N+]([O-])c1ccc(C=C2C(Cl)=C(Cl)C(Cl)=C2Cl)cc1
active: UO-31 renal -19.8% | MOLT-4 leukemia 5.43% | SR leukemia -1.36% | OVCAR-3 ovarian -17% | HS 578T breast -13.4%
inactive: SK-MEL-2 melanoma 102% | SN12C renal 52.3% | TK-10 renal 28.3% | CAKI-1 renal 53% | A498 renal 104% | CCRF-CEM leukemia 15.7% | RPMI-8226 leukemia 11.4% | OVCAR-8 ovarian 22.4% | OVCAR-5 ovarian 112% | OVCAR-4 ovarian 54.5% | SK-OV-3 ovarian 115%

Cc1ccc(S(=O)(=O)N2C/C(=C\c3cc(F)cc(F)c3)C(=O)/C(=C/c3cc(F)cc(F)c3)C2)cc1
active: SK-MEL-2 melanoma -25.9% | SN12C renal -73.9% | UO-31 renal -90.5% | TK-10 renal 8.08% | CAKI-1 renal -7.75% | A498 renal -25.7% | CCRF-CEM leukemia -9.43% | MOLT-4 leukemia -5.52% | SR leukemia 3.56% | RPMI-8226 leukemia -15.1% | OVCAR-8 ovarian -29% | OVCAR-5 ovarian -30.6% | OVCAR-4 ovarian -31.4% | IGROV1 ovarian -58.6% | OVCAR-3 ovarian -82.9% | NCI/ADR-RES ovarian 7.23%
inactive: SK-OV-3 ovarian 14.9% | HS 578T breast 11.3%

C[C@@H](Oc1cc(-c2cnn(C3CC4(CCNCC4)C3)c2)cnc1N)c1c(F)ccc(Cl)c1Cl
active: SK-MEL-2 melanoma -65.5% | A498 renal -6.38% | CCRF-CEM leukemia -19.6% | MOLT-4 leukemia -33% | SR leukemia -29.2% | RPMI-8226 leukemia -40.1%
inactive: SN12C renal 22% | UO-31 renal 13.8% | ACHN renal 28.2% | CAKI-1 renal 60.9% | OVCAR-8 ovarian 39.8% | OVCAR-5 ovarian 27.8% | OVCAR-4 ovarian 40.7% | SK-OV-3 ovarian 62.6% | IGROV1 ovarian 47.7% | OVCAR-3 ovarian 44.4% | HS 578T breast 25.6% | NCI/ADR-RES ovarian 61.5%
